Compound activity: PubChem BioAssay, National Center for Advancing Translational Sciences (NCATS)
Shown is part of a subset that was picked to be rich in hits.
Pf Dd2 inh – blocks in vitro growth of P. falciparum Dd2. 120,000 tested, 4.3% active. Potency, µM (highest dose often 28.9 µM), inactives show top-dose activity, negative = inhibition, most hits filed as inhibitors. P. falciparum Dd2 growth, SYBR Green, 72 h; active = well fitted inhibition curve with a large enough effect;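 note: plate controls were DMSO vehicle for no effect and reference drug for full effect; nearly all actives have a fitted effect of over 65% in size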
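Infected erythrocytes (Dd2, 0.3% parasitemia, 2.5% hematocrit final) are added to compound in RPMI-1640/Albumax II medium, grown 72 h at 37C in low oxygen, then lysed with saponin/Triton-X containing SYBR Green and read by fluorescence.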
* hit, by the source's call; ! = not confirmed by another sample; [ ] = dose if it differs, or a comment. Potency is the fitted concentration of half-maximal effect.

Results for COCCNC(=O)c1cc(C2CC2)nc2c1c(C1CCCNC1)nn2C (configuration not stated) ?
Pf Dd2 inh: 12%

How did Cc1cn2nnc(C(=O)NCc3ccncc3)c2c(=O)[nH]1 do in these assays?
Pf Dd2 inh: 57%

How did CC(C)(C)OC(=O)N1CCC(c2c(C(=O)NCCc3ccccc3)cnn2-c2ccc(F)cc2F)CC1 do in these assays?
Pf Dd2 inh: 5.6µM*

How did NC1CC(c2nnc(COc3ccc4c(c3)CCNCC4)n2C2CC2)C1 (configuration not stated) do in these assays?
Pf Dd2 inh: 10µM*!

How did Nc1c(-c2nc(-c3cccs3)no2)nnn1-c1ccccc1Cl do in these assays?
Pf Dd2 inh: -11%

What do the screens show for `CCc1ccc(C2=C(C)C(N3CCC(C(=O)NCc4ccc(C)o4)CC3)=NS2(=O)=O)cc1`?
Pf Dd2 inh: -13%

What do the screens show for `COc1cc(CNC(=O)c2cc3cn(C(C)C)cc3s2)cc(OC)c1`?
Pf Dd2 inh: 13µM*

How did CCOc1nc(NC(=O)NS(=O)(=O)Oc2ccc(Cl)cc2)nc(-c2ccccc2)n1 do in these assays?
Pf Dd2 inh: 2%

How did CC(C)c1nc2c(c(-c3ccc(O)cc3)n1)CCN(C(=O)c1cccc(Cl)c1)CC2 do in these assays?
Pf Dd2 inh: 7.9µM*

Results for C#CCOc1c(Br)cc(C2C(C(=O)OC)=C(C)NC3=C2C(=O)c2ccccc23)cc1OCC (configuration not stated) ?
Pf Dd2 inh: inactive

What do the screens show for `O=C(c1ccc2c(c1)N(Cc1ccc(Cl)cc1)C(=O)c1ccccc1S2(=O)=O)N1CCC(Cc2ccccc2)CC1`?
Pf Dd2 inh: -6%

How did Cc1ccc(C)c(N2CCN(Cc3csc(C)c3C)CC2)c1 do in these assays?
Pf Dd2 inh: inactive

How did CC(=O)Nc1cccc(NC(=O)Cn2cnc3c(oc4ccccc43)c2=O)c1 do in these assays?
Pf Dd2 inh: 9%

Results for CN1C(=O)N(C)C2(CCN(CCOc3ccccc3)C2)C1=O (configuration not stated) ?
Pf Dd2 inh: 29%

What do the screens show for `Cc1cc(C[C@@H]2COC[C@@H]2NC(=O)CCc2nc(-c3ccccc3C)no2)on1`?
Pf Dd2 inh: -15%

Results for O=C(Cc1c[nH]c(=O)[nH]c1=O)NCc1cccnc1Oc1ccccc1F ?
Pf Dd2 inh: -4%

What do the screens show for `Cc1ccc(Cl)cc1N(C)C(=O)c1cc2c(Cl)nc3ccccc3c2s1`?
Pf Dd2 inh: 20%

Results for Cn1cc(CN2CCN3CCCC3C2)c(-c2ccc(C3CCCCC3)cc2)n1 (configuration not stated) ?
Pf Dd2 inh: 8.9µM*

What do the screens show for `CCC(C)NC(=O)C(NC(=O)c1cccs1)C1CCN(S(=O)(=O)c2ccc(OC)cc2)CC1` (configuration not stated)?
Pf Dd2 inh: inactive

What do the screens show for `CCCn1cc(S(=O)(=O)N[C@@H]2COCC[C@@H]2OCC2CCC2)cn1`?
Pf Dd2 inh: -9%

Results for COCc1ccc2c(c1)c(OC(C)(C)C(=O)NCCN1CCOCC1)nn2Cc1ccccc1 ?
Pf Dd2 inh: inactive

How did N#CC1(c2ccccc2)CCN(C(=O)c2cn(CC3CCCNC3)nn2)CC1 (configuration not stated) do in these assays?
Pf Dd2 inh: inactive

What do the screens show for `Cc1ccc2c(CNC3CCCC3)c(C(=O)O)n(Cc3ccc(F)cc3)c2c1`?
Pf Dd2 inh: -3%

How did C[C@@]1(c2ccccc2)CCCCN1C(=O)c1cnc2c(c1)N([S+](=O)([O-])c1cccnc1)CCC2 do in these assays?
Pf Dd2 inh: inactive

How did CS(=O)(=O)Nc1ccc([C@H]2OCC(=O)N(Cc3ccc(F)cc3)[C@@H]2CO)cc1 do in these assays?
Pf Dd2 inh: inactive

Results for COc1ccc2[nH]c(C[C@@H]3C[C@@H](C(C)C)[C@H](CNC(=O)C4CCC4)C=C3C)nc2n1 ?
Pf Dd2 inh: 11µM*

How did O=C(Cn1nc2n(c1=O)CCCC2)N1CCN(c2ccccc2F)CC1 do in these assays?
Pf Dd2 inh: -17%

How did O=C(CN1C(=O)NC(c2ccccc2Cl)C2=C1COC2=O)NCCc1ccc(Cl)cc1 (configuration not stated) do in these assays?
Pf Dd2 inh: inactive

How did CCOc1ccc(NC(=O)CCn2cnc3onc(-c4ccc(F)cc4)c3c2=O)cc1 do in these assays?
Pf Dd2 inh: inactive

What do the screens show for `O=C(Nc1ccc(-c2nnc3n2CCCC3)cc1)c1ccncc1`?
Pf Dd2 inh: inactive

What do the screens show for `CC1=Nc2cc(C(=O)NC3CCCC3)ccc2Sc2ccc(C)cc21`?
Pf Dd2 inh: -17%

Results for Cc1ccc(C(=O)N2CCn3c(nn(-c4ccc([N+](=O)[O-])cc4)c3=O)C2)cc1 ?
Pf Dd2 inh: 6%

Results for CNC(=O)[C@@H](C1CC1)N1CCC[C@H]1C(=O)NC(C)C ?
Pf Dd2 inh: 54%[44.1 µM]

What do the screens show for `Cc1cnc(C2CC2)n1C1CCCNC1` (configuration not stated)?
Pf Dd2 inh: -7%

Results for NC(=O)c1cc[nH]c1C1CCCN(S(=O)(=O)c2cccc3cccnc23)C1 (configuration not stated) ?
Pf Dd2 inh: 15%

Results for COc1ccc(NC(=O)C2CCN(c3nc(-c4ccc(OC)c(OC)c4)no3)CC2)cc1Cl ?
Pf Dd2 inh: 24%

What do the screens show for `CC(=O)Nc1ccc2nc(SCCOc3ccc(C)cc3)sc2c1`?
Pf Dd2 inh: inactive

How did CCOC(=O)c1c(S(=O)(=O)N2CCCC(C(=O)Nc3cc(C)ccc3OC)C2)c(C)n(C)c1C (configuration not stated) do in these assays?
Pf Dd2 inh: 29%

What do the screens show for `Cc1cnc(-c2cccnc2)n1C1CCCN(CC2CCCCC2)C1` (configuration not stated)?
Pf Dd2 inh: 11µM*

How did CC(C)(C)c1ccc(CN(Cc2ccco2)c2cnc(S(C)(=O)=O)nc2C(=O)Nc2ccc(F)cc2)cc1 do in these assays?
Pf Dd2 inh: 7.9µM*

Results for CC1=C(C(=O)Nc2cc(Cl)ccc2C)C2(CCCCC2)OC1=O ?
Pf Dd2 inh: -25%

Results for Cc1ccc(NC(=O)N2CCC(OC3CCN(S(C)(=O)=O)CC3)CC2)cc1Cl ?
Pf Dd2 inh: inactive

How did O=C(Cn1c(=O)nc(-c2ccccc2)c2cc(Cl)ccc21)NCCc1ccc(Cl)cc1 do in these assays?
Pf Dd2 inh: 7%

How did CCCCN(Cc1ccccc1)Cc1cn[nH]c1-c1ccc(OC)cc1OC do in these assays?
Pf Dd2 inh: 13µM*

What do the screens show for `O=C(Cn1nc(-c2ccc(Cl)cc2)c2ccccc2c1=O)Nc1cccc(Br)c1`?
Pf Dd2 inh: -8%

How did O=C(c1nnc(CNC2CC2)n1-c1ccccc1)N1CCC[C@@H]1C(c1ccccc1)c1ccccc1 do in these assays?
Pf Dd2 inh: -21%

What do the screens show for `Cc1ccc(NC(=O)CC2Nc3ccccc3NC2=O)cc1C` (configuration not stated)?
Pf Dd2 inh: -6%

Results for COc1ccccc1CN1CC[C@@H]2CN(S(C)(=O)=O)[C@@H]2C1 ?
Pf Dd2 inh: inactive

What do the screens show for `Cc1ccc(CN2CCN(C(=O)CCC3CC3)C(C)C2=O)cc1` (configuration not stated)?
Pf Dd2 inh: 0%

How did Cn1cnc(S(=O)(=O)N2CCC3(CCCCO3)CC2)c1 do in these assays?
Pf Dd2 inh: 1%

What do the screens show for `Cc1ccc(Cl)cc1N1CCN(C(=O)c2cnn(C(C)(C)C)c2C2CCN(C(=O)OC(C)(C)C)CC2)CC1`?
Pf Dd2 inh: 7.9µM*

How did COc1ccc2nc([C@H]3CCN(Cc4ccncc4)C3)[nH]c2c1 do in these assays?
Pf Dd2 inh: inactive
